Measurements taken from the supplement of paper PMC11732987, “Enantioselective OTUD7B fragment discovery through chemoproteomics screening and high-throughput optimisation” (Communications Chemistry, 2025).

Assays:
Assay in all cases: log2 ratio of Biotin-Ahx-Ub-VS probe labelling (fragment/DMSO); higher = less target engagement (more negative = stronger competition), active = hit call of the paper (q ≤ 0.05, log2 ratio ≤ -1)
Settings in all cases: compound concentration: 200 uM; treatment time: 3 h
[1] = molecular target: T1, ALG13 (UniProt Q9NP73)
T1 sequence (whole entry): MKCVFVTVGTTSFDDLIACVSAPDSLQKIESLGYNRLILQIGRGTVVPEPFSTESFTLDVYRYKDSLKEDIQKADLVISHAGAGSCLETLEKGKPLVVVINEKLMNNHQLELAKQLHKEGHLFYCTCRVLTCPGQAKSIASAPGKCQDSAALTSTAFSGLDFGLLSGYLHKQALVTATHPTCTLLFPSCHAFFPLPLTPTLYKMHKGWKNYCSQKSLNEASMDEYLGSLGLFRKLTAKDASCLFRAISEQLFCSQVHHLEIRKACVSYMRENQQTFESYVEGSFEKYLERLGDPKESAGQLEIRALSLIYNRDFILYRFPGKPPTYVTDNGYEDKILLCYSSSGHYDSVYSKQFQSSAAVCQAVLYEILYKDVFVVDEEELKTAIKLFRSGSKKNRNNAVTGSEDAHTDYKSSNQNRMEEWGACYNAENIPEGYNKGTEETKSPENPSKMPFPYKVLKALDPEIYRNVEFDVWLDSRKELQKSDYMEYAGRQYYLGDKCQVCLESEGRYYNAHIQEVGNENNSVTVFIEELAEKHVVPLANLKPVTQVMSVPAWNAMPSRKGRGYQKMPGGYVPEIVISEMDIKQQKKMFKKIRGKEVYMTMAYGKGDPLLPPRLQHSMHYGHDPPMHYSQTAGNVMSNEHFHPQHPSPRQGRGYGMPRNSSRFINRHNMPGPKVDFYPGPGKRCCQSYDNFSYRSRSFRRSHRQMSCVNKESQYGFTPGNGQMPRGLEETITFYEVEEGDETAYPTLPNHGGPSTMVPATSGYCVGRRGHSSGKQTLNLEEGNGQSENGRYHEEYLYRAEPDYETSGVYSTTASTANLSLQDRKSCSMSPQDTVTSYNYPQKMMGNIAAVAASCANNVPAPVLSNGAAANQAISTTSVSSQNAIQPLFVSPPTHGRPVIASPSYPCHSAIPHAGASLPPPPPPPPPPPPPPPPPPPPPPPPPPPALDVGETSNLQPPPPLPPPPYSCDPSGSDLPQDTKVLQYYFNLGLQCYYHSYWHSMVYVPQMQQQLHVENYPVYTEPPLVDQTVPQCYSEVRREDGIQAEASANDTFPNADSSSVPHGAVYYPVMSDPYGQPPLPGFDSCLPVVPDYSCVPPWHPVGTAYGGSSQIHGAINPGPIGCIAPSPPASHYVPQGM
Summary of the method: (§1)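 Lysate from HEK293T cells, 495 µg per sample in Tris/CHAPS/IGEPAL buffer with protease inhibitors, was treated for 3 h in triplicate with fragment at 200 µM or vehicle. Biotin-Ahx-Ub-VS was next added at 0.5 µM final for 1 h. The labelled DUBs were enriched with NeutrAvidin, digested with LysC and trypsin, and run by diaPASEF LC-MS/MS, with values given as average log2 fragment/vehicle ratios by unpaired t-test on global-median-normalised Spectronaut quantities of proteins with ≥2 unique peptides.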

[2] = molecular target: ATXN3 (UniProt P54252)
Chain of ATXN3 (P54252 whole entry): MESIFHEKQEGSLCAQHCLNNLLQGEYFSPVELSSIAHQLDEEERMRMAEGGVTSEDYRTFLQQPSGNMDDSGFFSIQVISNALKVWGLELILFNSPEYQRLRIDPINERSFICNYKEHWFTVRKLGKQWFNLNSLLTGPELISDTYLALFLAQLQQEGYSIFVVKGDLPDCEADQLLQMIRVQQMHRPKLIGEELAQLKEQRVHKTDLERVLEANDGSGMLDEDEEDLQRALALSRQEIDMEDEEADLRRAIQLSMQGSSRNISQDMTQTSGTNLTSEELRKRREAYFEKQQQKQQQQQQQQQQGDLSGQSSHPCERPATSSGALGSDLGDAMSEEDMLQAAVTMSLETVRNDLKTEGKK
Summary of the method: as §1

[3] = molecular target: T2, BAP1 (UniProt Q92560)
T2 sequence (whole entry): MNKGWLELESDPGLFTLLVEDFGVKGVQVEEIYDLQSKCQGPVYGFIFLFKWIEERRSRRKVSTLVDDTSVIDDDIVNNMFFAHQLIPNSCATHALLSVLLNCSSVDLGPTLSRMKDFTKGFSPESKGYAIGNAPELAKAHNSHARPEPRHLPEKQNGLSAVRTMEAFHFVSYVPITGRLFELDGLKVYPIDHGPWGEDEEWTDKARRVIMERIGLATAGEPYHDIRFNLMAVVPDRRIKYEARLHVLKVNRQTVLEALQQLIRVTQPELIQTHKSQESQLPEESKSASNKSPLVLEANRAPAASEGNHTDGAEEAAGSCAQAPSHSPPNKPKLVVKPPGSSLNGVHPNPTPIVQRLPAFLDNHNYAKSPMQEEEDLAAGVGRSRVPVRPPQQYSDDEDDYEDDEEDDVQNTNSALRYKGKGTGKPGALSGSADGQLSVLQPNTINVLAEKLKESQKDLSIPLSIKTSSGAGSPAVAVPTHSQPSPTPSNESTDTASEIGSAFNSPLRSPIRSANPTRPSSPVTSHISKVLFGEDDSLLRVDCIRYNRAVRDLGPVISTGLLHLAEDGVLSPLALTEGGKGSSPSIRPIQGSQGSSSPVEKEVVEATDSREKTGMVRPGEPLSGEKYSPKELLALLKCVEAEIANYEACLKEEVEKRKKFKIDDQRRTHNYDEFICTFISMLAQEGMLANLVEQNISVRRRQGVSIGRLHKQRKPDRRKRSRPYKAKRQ
Summary of the method: as §1

[4] = molecular target: EIF3F (UniProt O00303)
Chain of EIF3F (O00303 whole entry): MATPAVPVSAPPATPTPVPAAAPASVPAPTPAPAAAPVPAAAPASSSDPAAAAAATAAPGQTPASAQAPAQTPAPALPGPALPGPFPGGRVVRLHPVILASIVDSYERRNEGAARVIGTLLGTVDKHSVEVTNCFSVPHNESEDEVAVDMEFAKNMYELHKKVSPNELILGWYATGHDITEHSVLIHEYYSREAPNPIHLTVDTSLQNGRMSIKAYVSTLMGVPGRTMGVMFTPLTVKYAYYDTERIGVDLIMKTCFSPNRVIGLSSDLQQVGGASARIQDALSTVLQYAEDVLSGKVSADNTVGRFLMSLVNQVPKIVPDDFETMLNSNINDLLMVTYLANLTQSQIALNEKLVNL
Summary of the method: as §1

[5] = molecular target: EIF3H (UniProt O15372)
Chain of EIF3H (O15372 whole entry): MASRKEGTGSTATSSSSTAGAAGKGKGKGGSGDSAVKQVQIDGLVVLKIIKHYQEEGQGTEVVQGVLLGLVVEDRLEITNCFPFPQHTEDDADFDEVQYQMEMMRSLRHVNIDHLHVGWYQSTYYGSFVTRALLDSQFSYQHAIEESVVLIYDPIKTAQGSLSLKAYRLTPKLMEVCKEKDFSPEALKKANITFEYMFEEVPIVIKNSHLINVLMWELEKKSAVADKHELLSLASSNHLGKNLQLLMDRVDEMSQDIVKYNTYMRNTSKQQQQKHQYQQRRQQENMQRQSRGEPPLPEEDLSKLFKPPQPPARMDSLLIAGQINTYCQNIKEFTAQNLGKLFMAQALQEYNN
Summary of the method: as §1

[6] = molecular target: T3, FAM105A (UniProt Q9NUU6)
T3 sequence (whole entry): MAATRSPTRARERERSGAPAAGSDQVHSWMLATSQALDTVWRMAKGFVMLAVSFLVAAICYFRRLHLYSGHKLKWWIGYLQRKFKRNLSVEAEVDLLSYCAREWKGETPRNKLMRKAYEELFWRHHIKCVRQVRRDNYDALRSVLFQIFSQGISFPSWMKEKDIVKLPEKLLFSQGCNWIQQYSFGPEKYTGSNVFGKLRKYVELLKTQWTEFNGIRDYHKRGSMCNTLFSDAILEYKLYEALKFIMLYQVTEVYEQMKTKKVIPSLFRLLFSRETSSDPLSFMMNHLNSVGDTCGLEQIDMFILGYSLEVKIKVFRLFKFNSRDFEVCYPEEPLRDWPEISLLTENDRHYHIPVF
Summary of the method: as §1

[7] = molecular target: OTUB1 (UniProt Q96FW1)
Chain of OTUB1 (Q96FW1 whole entry): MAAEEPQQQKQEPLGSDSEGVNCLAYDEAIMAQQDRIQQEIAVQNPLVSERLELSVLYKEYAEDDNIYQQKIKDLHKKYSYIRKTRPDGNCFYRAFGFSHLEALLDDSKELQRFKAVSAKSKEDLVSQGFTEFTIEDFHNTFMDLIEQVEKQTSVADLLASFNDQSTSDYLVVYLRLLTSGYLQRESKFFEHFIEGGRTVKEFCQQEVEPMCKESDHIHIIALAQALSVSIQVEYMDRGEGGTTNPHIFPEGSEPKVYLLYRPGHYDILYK
Summary of the method: as §1

[8] = molecular target: T4, OTUD4 (UniProt Q01804)
T4 sequence (whole entry): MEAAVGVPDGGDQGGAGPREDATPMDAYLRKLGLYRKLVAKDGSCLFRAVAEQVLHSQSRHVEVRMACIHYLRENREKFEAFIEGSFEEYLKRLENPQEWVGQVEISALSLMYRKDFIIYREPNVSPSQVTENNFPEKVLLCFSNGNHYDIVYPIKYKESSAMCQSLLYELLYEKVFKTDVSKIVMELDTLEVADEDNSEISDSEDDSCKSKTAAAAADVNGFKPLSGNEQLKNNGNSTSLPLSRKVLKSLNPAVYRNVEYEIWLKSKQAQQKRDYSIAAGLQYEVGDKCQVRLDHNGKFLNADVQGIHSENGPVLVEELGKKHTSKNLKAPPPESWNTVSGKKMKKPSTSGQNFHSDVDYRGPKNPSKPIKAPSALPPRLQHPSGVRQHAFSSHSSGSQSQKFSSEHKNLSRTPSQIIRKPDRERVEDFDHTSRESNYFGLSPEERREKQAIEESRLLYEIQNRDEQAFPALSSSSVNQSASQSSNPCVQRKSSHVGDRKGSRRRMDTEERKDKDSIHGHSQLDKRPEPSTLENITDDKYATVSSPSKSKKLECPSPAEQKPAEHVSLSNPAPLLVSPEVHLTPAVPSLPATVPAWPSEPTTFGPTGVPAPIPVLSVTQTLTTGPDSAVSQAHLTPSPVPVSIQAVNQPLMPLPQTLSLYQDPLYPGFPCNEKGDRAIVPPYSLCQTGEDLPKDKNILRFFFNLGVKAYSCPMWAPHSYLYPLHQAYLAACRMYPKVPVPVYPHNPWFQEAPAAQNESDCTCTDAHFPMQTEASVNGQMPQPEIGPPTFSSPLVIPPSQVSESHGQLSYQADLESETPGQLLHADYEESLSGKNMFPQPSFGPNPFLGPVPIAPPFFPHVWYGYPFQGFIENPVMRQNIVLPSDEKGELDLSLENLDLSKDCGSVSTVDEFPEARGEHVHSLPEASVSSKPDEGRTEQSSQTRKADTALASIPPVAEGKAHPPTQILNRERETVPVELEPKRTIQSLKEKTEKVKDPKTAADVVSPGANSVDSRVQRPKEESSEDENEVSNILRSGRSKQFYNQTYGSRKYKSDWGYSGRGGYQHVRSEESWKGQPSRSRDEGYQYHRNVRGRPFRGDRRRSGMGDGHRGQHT
Summary of the method: as §1

[9] = molecular target: T5, OTUD5 (UniProt Q96G74)
T5 sequence (whole entry): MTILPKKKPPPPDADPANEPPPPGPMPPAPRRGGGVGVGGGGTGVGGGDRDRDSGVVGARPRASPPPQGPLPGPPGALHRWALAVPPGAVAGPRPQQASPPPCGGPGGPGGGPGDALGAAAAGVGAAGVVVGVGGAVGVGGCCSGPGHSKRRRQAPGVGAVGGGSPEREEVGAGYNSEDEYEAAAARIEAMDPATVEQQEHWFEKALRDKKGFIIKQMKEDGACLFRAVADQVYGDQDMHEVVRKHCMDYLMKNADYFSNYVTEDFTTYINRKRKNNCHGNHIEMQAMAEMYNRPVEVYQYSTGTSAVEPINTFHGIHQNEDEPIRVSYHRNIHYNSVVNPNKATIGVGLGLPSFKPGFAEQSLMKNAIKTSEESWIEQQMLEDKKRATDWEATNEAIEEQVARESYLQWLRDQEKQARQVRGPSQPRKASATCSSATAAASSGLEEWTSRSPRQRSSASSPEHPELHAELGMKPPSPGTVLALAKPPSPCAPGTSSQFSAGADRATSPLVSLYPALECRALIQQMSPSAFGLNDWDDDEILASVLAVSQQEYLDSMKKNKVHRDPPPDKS
Summary of the method: as §1

Measured: log2 ratio of Biotin-Ahx-Ub-VS probe labelling

O=C(CCl)N1CCc2nc[nH]c2C1c1ccc(Cl)cc1 (centres undefined)
inactive: [1] -0.0235 | [2] -0.508 | [4] -0.277 | [5] 0.263 | [6] 0.102 | [7] 0.00111 | [8] -0.508
active: [3] -1.65 | [9] -1.26
